Reference: the supplement of paper PMC11732987, “Enantioselective OTUD7B fragment discovery through chemoproteomics screening and high-throughput optimisation” (Communications Chemistry, 2025)

Columns and labels:
Experiment in all cases: log2 ratio of Biotin-Ahx-Ub-VS probe labelling (fragment/DMSO); higher = less target engagement (more negative = stronger competition), active = hit call of the paper (q ≤ 0.05, log2 ratio ≤ -1)
Details in all cases: compound concentration: 200 uM; treatment time: 3 h
ALG13 = molecular target: T1, ALG13 (UniProt Q9NP73)
T1 sequence (whole entry): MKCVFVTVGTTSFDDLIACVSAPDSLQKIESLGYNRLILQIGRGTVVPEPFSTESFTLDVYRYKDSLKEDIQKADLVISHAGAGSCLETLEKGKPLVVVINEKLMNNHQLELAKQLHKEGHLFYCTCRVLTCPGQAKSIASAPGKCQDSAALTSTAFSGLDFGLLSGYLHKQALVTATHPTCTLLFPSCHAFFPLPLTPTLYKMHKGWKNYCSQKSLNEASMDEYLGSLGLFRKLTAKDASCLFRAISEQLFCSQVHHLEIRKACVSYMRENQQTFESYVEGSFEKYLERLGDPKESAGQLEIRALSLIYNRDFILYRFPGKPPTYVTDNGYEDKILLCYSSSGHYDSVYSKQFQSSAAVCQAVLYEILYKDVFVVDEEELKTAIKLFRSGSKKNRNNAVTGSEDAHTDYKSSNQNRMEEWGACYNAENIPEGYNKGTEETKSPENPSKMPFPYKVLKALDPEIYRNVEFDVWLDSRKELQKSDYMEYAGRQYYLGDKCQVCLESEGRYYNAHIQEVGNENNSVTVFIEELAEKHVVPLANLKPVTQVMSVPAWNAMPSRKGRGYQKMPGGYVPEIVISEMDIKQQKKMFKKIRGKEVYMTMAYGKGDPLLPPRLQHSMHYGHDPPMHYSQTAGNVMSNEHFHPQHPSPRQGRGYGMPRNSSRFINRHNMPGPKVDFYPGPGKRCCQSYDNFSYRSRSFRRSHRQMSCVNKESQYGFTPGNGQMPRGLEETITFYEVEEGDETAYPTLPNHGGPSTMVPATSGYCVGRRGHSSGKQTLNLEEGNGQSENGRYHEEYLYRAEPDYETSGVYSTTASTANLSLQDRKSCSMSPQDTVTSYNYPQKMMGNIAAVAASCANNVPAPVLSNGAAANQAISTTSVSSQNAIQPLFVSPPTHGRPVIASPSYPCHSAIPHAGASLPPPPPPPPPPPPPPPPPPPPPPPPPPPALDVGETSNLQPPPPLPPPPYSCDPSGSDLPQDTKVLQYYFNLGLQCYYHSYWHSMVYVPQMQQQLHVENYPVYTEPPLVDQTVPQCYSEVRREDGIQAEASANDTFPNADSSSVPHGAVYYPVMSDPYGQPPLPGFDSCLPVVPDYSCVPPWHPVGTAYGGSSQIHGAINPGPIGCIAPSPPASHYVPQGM
In short: (§1)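 HEK293T lysate (495 µg per sample, in Tris/CHAPS/IGEPAL buffer with protease inhibitors) was exposed in triplicate for 3 h to fragment at 200 µM or to vehicle, then to Biotin-Ahx-Ub-VS at 0.5 µM final for 1 h. Labelled DUBs were enriched on NeutrAvidin, digested with LysC and trypsin, and analysed by diaPASEF LC-MS/MS. Spectronaut label-free quantities were normalised to the global median, and values are average log2 ratios of fragment over vehicle from an unpaired t-test. Only proteins with ≥2 unique peptides were used.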

ATXN3 = ATXN3 (UniProt P54252)
ATXN3, sequence (P54252 whole entry): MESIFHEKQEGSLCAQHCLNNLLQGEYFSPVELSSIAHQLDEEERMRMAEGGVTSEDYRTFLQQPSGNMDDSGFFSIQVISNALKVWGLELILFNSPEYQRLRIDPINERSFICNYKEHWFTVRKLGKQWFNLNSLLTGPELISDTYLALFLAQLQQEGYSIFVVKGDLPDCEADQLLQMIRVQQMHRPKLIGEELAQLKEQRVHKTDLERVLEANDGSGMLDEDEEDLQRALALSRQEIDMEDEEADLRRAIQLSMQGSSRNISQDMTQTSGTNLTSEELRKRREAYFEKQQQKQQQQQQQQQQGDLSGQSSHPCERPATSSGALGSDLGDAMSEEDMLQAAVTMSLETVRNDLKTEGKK
In short: as §1

BAP1 = molecular target: T2, BAP1 (UniProt Q92560)
T2 sequence (whole entry): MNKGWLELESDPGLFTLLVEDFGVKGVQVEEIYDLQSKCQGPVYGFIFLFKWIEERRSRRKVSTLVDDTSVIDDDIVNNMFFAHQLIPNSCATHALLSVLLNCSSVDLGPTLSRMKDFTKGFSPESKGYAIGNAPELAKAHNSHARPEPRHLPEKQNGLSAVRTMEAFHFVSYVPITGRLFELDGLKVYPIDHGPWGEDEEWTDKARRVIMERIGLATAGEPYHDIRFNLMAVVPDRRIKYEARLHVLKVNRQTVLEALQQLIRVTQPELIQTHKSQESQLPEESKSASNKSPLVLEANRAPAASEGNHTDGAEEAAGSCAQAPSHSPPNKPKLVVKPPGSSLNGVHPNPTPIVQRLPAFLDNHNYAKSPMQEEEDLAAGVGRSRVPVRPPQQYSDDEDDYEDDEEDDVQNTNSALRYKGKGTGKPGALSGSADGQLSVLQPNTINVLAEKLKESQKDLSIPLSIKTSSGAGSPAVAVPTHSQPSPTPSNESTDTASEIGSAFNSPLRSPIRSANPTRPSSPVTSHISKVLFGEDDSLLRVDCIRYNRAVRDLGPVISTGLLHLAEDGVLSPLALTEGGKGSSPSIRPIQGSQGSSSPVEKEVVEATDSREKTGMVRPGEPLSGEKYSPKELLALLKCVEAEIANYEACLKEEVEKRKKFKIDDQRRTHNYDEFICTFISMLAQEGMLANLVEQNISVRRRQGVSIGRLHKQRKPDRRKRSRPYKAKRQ
In short: as §1

EIF3F = EIF3F (UniProt O00303)
EIF3F, sequence (O00303 whole entry): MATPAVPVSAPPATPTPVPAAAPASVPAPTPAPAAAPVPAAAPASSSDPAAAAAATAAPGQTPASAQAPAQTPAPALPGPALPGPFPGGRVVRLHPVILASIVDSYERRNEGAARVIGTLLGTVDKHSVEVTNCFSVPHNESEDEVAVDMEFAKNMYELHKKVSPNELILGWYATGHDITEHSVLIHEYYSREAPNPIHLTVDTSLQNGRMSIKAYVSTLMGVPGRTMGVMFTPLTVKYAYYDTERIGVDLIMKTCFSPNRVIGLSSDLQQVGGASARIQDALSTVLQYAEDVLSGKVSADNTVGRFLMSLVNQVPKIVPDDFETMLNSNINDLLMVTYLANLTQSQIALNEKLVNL
In short: as §1

EIF3H = EIF3H (UniProt O15372)
EIF3H, sequence (O15372 whole entry): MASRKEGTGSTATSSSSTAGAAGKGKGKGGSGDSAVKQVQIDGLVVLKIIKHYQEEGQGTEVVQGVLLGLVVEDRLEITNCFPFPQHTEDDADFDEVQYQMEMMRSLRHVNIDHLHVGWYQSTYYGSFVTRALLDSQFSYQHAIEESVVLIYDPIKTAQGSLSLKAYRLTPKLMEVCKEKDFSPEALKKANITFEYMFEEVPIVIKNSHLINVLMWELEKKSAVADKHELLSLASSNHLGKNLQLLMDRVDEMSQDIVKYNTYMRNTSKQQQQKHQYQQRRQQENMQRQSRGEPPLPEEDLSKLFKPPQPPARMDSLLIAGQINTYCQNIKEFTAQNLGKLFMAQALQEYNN
In short: as §1

FAM105A = molecular target: T3, FAM105A (UniProt Q9NUU6)
T3 sequence (whole entry): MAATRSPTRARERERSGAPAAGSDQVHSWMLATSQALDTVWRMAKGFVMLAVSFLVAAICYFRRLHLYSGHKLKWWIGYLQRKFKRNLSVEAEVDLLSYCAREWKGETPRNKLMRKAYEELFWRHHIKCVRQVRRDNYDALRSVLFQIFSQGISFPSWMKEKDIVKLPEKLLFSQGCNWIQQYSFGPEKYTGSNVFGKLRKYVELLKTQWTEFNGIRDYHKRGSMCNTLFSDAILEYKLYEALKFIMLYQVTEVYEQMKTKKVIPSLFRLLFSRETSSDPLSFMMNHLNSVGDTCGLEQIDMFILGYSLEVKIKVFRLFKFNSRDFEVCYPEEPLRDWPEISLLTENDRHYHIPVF
In short: as §1

OTUB1 = OTUB1 (UniProt Q96FW1)
OTUB1, sequence (Q96FW1 whole entry): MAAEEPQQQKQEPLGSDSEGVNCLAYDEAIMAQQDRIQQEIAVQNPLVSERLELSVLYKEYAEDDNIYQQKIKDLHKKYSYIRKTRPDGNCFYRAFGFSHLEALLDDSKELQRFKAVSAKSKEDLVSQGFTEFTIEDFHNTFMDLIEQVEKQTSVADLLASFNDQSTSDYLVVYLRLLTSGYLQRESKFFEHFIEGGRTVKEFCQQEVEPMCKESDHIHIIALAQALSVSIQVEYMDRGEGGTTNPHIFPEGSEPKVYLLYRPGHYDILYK
In short: as §1

OTUD4 = molecular target: T4, OTUD4 (UniProt Q01804)
T4 sequence (whole entry): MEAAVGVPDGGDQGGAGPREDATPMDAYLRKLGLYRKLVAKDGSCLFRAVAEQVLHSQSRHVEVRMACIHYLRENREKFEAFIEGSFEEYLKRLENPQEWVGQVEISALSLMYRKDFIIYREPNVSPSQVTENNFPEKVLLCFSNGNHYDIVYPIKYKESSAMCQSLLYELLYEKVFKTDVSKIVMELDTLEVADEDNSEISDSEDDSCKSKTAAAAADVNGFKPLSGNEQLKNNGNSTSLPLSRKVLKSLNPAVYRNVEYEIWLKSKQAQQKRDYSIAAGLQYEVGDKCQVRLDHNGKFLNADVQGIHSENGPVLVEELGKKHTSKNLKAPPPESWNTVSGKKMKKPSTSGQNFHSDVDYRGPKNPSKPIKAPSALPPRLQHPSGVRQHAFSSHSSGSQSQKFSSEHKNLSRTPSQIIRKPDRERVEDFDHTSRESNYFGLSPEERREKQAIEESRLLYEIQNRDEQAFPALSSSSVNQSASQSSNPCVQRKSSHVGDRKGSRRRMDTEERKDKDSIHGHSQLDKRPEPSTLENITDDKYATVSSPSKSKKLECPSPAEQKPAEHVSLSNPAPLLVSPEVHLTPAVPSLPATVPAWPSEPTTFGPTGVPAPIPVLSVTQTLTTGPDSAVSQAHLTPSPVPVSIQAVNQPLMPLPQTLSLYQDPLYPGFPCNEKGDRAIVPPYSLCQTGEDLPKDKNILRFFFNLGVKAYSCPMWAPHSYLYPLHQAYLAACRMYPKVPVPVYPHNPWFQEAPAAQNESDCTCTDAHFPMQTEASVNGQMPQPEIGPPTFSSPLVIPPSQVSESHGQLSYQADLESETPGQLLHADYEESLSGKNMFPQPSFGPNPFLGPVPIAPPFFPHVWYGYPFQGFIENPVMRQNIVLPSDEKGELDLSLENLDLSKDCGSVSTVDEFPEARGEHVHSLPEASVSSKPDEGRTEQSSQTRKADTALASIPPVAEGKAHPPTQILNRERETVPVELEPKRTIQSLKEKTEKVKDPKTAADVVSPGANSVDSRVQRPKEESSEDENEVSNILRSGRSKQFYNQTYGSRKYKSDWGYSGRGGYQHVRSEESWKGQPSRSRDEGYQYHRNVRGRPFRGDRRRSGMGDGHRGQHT
In short: as §1

OTUD5 = molecular target: T5, OTUD5 (UniProt Q96G74)
T5 sequence (whole entry): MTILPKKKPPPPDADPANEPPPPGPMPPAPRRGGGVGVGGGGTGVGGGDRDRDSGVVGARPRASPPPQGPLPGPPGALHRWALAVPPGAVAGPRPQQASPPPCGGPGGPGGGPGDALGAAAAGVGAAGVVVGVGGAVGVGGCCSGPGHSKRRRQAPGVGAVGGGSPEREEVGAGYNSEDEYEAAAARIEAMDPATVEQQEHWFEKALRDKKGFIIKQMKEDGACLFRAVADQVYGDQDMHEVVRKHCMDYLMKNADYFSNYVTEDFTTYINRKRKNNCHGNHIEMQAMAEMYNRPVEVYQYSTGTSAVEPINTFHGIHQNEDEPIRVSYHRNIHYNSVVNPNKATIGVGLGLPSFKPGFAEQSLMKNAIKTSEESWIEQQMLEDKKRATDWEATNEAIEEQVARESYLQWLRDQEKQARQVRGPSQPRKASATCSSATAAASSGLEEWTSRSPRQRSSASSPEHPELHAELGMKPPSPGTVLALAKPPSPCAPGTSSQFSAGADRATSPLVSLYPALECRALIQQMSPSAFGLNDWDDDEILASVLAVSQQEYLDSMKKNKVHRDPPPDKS
In short: as §1

Measured: log2 ratio of Biotin-Ahx-Ub-VS probe labelling

Cc1ccc(CC(CO)CNC(=O)CCl)cc1 (centres undefined)
inactive: ALG13 -0.289 | ATXN3 -0.385 | EIF3F 0.0794 | EIF3H 0.139 | FAM105A 0.442 | OTUB1 -0.0508 | OTUD4 -0.858 | OTUD5 -0.455
active: BAP1 -3.74
